The source of these data is PubChem BioAssay (EPA / NIEHS).

Several values for one entry are separate records, joined by “and”; a condition that tells them apart may be missing. Equal values may be shown once. Inconclusive results are not listed. Activity calls are given as the source filed them. The calls were made as follows: active = hit-call score of the fitted dose curve at least 0.9, where 1 is the maximum; inconclusive = response in the unintended direction; inactive = score below 0.9.

In one experiment the target is AR (gene 367) (UniProt P10275). As to the kind of experiment: ACEA_AR_antagonist_80hr: ACEA Biosciences xCELLigence Real-Time Cell Analysis on Androgen Receptor Antagonism for Proliferation (AID 2283787).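 Also: 22Rv1 human prostate cancer cells with growth followed by electrical impedance; hits lower the impedance growth signal relative to DMSO.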 Put shortly:
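Impedance readout (RT-CES), 80 h post-dose; loss-of-signal vs DMSO baseline. 22Rv1 cells in assay medium. Compounds: 8-pt 1:4 series, max 100 uM final, up to 0.5% DMSO; n = 2.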

Experiment [1] is described as follows: ATG_M_06_XSP1: Attagene TRANS-FACTORIAL Multi-Species (XSP1) HepG2 Assay for M06 Transcription Factor (Internal Marker) (AID 2283790). In short, it runs like this:
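Transfected HepG2 multi-reporter system treated 24 h in the presence of 3 nM 6-alpha-fluorotestosterone. The M06 internal marker transcript was quantified by RT-PCR with capillary electrophoresis as a background control, and gain of signal was scored versus DMSO.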

Experiment [2] can be described thus: ATG_M_61_XSP1: Attagene TRANS-FACTORIAL Multi-Species (XSP1) HepG2 Assay for M61 Transcription Factor (Internal Marker) (AID 2283797). In short, it runs like this: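 HepG2 cells transiently transfected with multiplexed GAL4-driven reporter units, dosed 24 h with 3 nM 6-alpha-fluorotestosterone present. Reporter mRNA quantified by RT-PCR, 6-FAM labelling, HpaI digestion and capillary electrophoresis; internal-marker background control, gain of signal versus DMSO.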

Experiment [3] has as its system zebrafish Peroxisome Proliferator-activated Receptor gamma (PPARg), gene 557037. As to the kind of experiment: ATG_zfPPARg_XSP1: Attagene TRANS-FACTORIAL Multi-Species (XSP1) HepG2 Assay for zebrafish Peroxisome Proliferator-activated Receptor gamma (PPARg) (AID 2283801). In short, it runs like this: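 HepG2 cells transiently transfected with GAL4-UAS reporter units including a zebrafish PPARg–GAL4 chimera, dosed 24 h with 3 nM 6-alpha-fluorotestosterone present. Reporter mRNA quantified by RT-PCR, FAM labelling, HpaI digestion and capillary electrophoresis; induction versus DMSO.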

The target in experiment [4] is Nuclear receptor subfamily 1 group I member 2 (Mus musculus) (UniProt O54915). The experiment can be described thus: ATG_mPXR_XSP1: Attagene TRANS-FACTORIAL Multi-Species (XSP1) HepG2 Assay for mouse Pregnane X Receptor (PXR) (AID 2283803). Put shortly:
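Transiently transfected HepG2 cells expressing a receptor-Gal4 chimera drive a GAL4-UAS reporter; 3 nM 6-alpha-fluorotestosterone included. Reporter mRNA read 24 h post-dose by RT-PCR and capillary electrophoresis; gain of signal relative to DMSO.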

Experiment [5] addresses frog Thyroid hormone Receptor alpha (TRa), thra-a (gene 397942) (UniProt P15204). As to the kind of experiment: ATG_frTRa_XSP1: Attagene TRANS-FACTORIAL Multi-Species (XSP1) HepG2 Assay for frog Thyroid hormone Receptor alpha (TRa) (AID 2283804). Put shortly:
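HepG2 cells transiently transfected with frog TRa-GAL4 chimeric reporter units, dosed 24 hr with 3 nM 6-alpha-fluorotestosterone present; reporter mRNA quantified by RT-PCR, fluorescent labelling and capillary electrophoresis, gain of signal versus DMSO.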

Experiment [6] has as its target human Thyroid hormone Receptor alpha (TRa), THRA (gene 7067) (UniProt P10827). As to the kind of experiment: ATG_hTRa_XSP1: Attagene TRANS-FACTORIAL Multi-Species (XSP1) HepG2 Assay for human Thyroid hormone Receptor alpha (TRa) (AID 2283805). In short, it runs like this:
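HepG2 cells transiently transfected with GAL4-UAS reporter units expressing chimeric NR-Gal4 proteins, dosed 24 hours with 3 nM 6-alpha-fluorotestosterone present. Reporter mRNA measured by RT-PCR and capillary electrophoresis; gain of signal fitted versus DMSO.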

The subject of experiment [7] is turtle Thyroid Hormone Receptor, alpha (TRa), gene 101949057. As to the kind of experiment: ATG_trTRa_XSP1: Attagene TRANS-FACTORIAL Multi-Species (XSP1) HepG2 Assay for turtle Thyroid Hormone Receptor, alpha (TRa) (AID 2283806). In short, it runs like this: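 HepG2 cells transiently transfected with GAL4-UAS reporter units and chimeric receptor-Gal4 constructs, with 3 nM 6-alpha-fluorotestosterone present. Reporter mRNA was quantified 24 h after dosing by RT-PCR, 6-FAM labelling and capillary electrophoresis; gain of signal versus DMSO.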

For experiment [8], the target named is zebrafish Thyroid Hormone Receptor alpha (TRa), thraa (gene 30670) (UniProt Q98867). As to the kind of experiment: ATG_zfTRa_XSP1: Attagene TRANS-FACTORIAL Multi-Species (XSP1) HepG2 Assay for zebrafish Thyroid Hormone Receptor alpha (TRa) (AID 2283807). Put shortly:
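HepG2 cells transiently transfected with GAL4-UAS reporter units including a zebrafish TRa–Gal4 chimera, dosed 24 h with 3 nM 6-alpha-fluorotestosterone present. Reporter mRNA quantified by RT-PCR and capillary electrophoresis; gain versus DMSO.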

The target in experiment [9] is human Thyroid hormone Receptor beta (TRb), THRB (gene 7068) (UniProt P10828). The experiment can be described thus: ATG_hTRb_XSP1: Attagene TRANS-FACTORIAL Multi-Species (XSP1) HepG2 Assay for human Thyroid hormone Receptor beta (TRb) (AID 2283808). In short, it runs like this:
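HepG2 cells transiently transfected with reporter units driving GAL4-UAS reporters for chimeric NR-Gal4 proteins; 24 h chemical exposure with 3 nM 6-alpha-fluorotestosterone present. Reporter mRNA quantified by RT-PCR and capillary electrophoresis, gain of signal versus DMSO.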

In experiment [10] the target is zebrafish Thyroid Hormone Receptor beta (TRb), thrb (gene 30607) (UniProt Q9PVE4). The experiment can be described thus: ATG_zfTRb_XSP1: Attagene TRANS-FACTORIAL Multi-Species (XSP1) HepG2 Assay for zebrafish Thyroid Hormone Receptor beta (TRb) (AID 2283809). In short, it runs like this:
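HepG2 cells transiently transfected with multiplexed GAL4-UAS reporter units expressing chimeric zebrafish TRb–Gal4. Dosed 24 h with 3 nM 6-alpha-fluorotestosterone present; reporter mRNA measured by RT-PCR, HpaI digestion and capillary electrophoresis; gain of signal versus DMSO.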

Experiment [11] in a line: ATG_XTT_Cytotoxicity_XSP1: Cytotoxicity Assessment in the Attagene TRANS-FACTORIAL Multi-Species (XSP1) HepG2 Assay (AID 2283810). Put shortly: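 XTT viability readout taken at 24 hours post-dosing in HepG2 liver cells co-treated with 3 nM 6-alpha-fluorotestosterone. Signal loss relative to DMSO controls reflects cytotoxicity.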
The subject of experiment [12] is turtle Androgen Receptor (AR), gene 101947425. The experiment can be described thus: ATG_trAR_XSP1: Attagene TRANS-FACTORIAL Multi-Species (XSP1) HepG2 Assay for turtle Androgen Receptor (AR) (AID 2283786). In short, it runs like this:
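HepG2 cells transiently transfected with a turtle AR–GAL4 chimera and GAL4-UAS reporter, co-treated with 3 nM 6-alpha-fluorotestosterone for partial stimulation. Reporter mRNA is quantified at 24 h by RT-PCR and capillary electrophoresis, gain-of-signal versus DMSO.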

Experiment [13] has as its target Estrogen receptor beta (Homo sapiens) (UniProt Q92731). As to the kind of experiment: ATG_hERb_XSP1: Attagene TRANS-FACTORIAL Multi-Species (XSP1) HepG2 Assay for human Estrogen Receptor (ESR2) (AID 2283788). In short, it runs like this:
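Read-out: reporter mRNA induction by RT-PCR, HpaI digestion and capillary electrophoresis fluorescence, fitted in positive direction relative to DMSO baseline. Human liver HepG2 cells expressing ERβ-Gal4 fusion, dosed 24 h, medium containing 3 nM 6-alpha-fluorotestosterone.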

Experiment [14] concerns the target GAL4 Transcription Factor (Internal Marker), GAL4 (gene 855828) (UniProt P04386). The experiment can be described thus: ATG_GAL4_XSP1: Attagene TRANS-FACTORIAL Multi-Species (XSP1) HepG2 Assay for GAL4 Transcription Factor (Internal Marker) (AID 2283789). Put shortly:
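HepG2 cells transiently transfected with multiplexed GAL4-UAS reporter units were exposed for 24 h with 3 nM 6-alpha-fluorotestosterone present. Reporter mRNA was quantified by RT-PCR, FAM labelling, HpaI digestion and capillary electrophoresis; background-control readout, gain-of-signal versus DMSO.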

Experiment [15] in a line: ATG_M_32_XSP1: Attagene TRANS-FACTORIAL Multi-Species (XSP1) HepG2 Assay for M32 Transcription Factor (Internal Marker) (AID 2283799). Put shortly: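 HepG2 cells transiently transfected with multi-species TRANS reporter units, dosed 24 h with 3 nM 6-alpha-fluorotestosterone present. Internal-marker reporter mRNA quantified by RT-PCR and capillary electrophoresis; positive-direction fit versus DMSO.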

Experiment [16] has as its target Peroxisome proliferator-activated receptor gamma (Homo sapiens) (UniProt P37231). The experiment can be described thus: ATG_hPPARg_XSP1: Attagene TRANS-FACTORIAL Multi-Species (XSP1) HepG2 Assay for human Peroxisome Proliferator-activated Receptor gamma (PPARg) (AID 2283800). In short, it runs like this:
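HepG2 cells transiently transfected with GAL4-UAS reporter units carrying chimeric NR-Gal4 proteins; 3 nM 6-alpha-fluorotestosterone present. After 24 h dosing, reporter mRNA quantified by RT-PCR and capillary electrophoresis; gain of signal relative to DMSO.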

The nature of experiment [17]: ATG_M_19_XSP1: Attagene TRANS-FACTORIAL Multi-Species (XSP1) HepG2 Assay for M19 Transcription Factor (Internal Marker) (AID 2283798). Put shortly: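 HepG2 cells transiently transfected with multiplexed GAL4-UAS reporter units, dosed 24 h with 3 nM 6-alpha-fluorotestosterone present for partial AR stimulation. Reporter mRNA measured by RT-PCR with capillary electrophoresis; gain-of-signal fitted relative to DMSO.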

Experiment [18] deals with mouse Peroxisome Proliferator-activated Receptor gamma (PPARg), Pparg (gene 19016) (UniProt P37238). As to the kind of experiment: ATG_mPPARg_XSP1: Attagene TRANS-FACTORIAL Multi-Species (XSP1) HepG2 Assay for mouse Peroxisome Proliferator-activated Receptor gamma (PPARg) (AID 2283802). Put shortly: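 HepG2 cells transiently transfected with GAL4-UAS reporter units driven by mouse PPARg–GAL4 chimera; 3 nM 6-alpha-fluorotestosterone present. After 24 h dosing, reporter mRNA quantified by RT-PCR, fluorescent labelling and capillary electrophoresis; gain of signal versus DMSO.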
Sequence of mouse Peroxisome Proliferator-activated Receptor gamma (PPARg), Pparg (gene 19016) (P37238 whole entry, looked up, the tested form may be a part): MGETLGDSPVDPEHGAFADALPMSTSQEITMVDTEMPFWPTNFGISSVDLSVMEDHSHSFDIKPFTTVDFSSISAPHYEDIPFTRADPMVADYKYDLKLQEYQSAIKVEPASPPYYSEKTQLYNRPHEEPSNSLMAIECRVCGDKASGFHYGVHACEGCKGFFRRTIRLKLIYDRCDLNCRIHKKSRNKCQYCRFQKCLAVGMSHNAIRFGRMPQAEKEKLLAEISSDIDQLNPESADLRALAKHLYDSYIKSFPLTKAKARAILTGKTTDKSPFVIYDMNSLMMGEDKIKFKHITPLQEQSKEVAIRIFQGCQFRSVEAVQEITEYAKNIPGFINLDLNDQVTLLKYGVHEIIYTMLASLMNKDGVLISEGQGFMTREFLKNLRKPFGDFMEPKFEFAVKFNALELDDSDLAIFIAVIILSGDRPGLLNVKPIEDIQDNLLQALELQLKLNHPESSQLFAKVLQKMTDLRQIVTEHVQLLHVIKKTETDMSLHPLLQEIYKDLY

Sequence of zebrafish Thyroid Hormone Receptor beta (TRb), thrb (gene 30607) (Q9PVE4 whole entry, looked up, the tested form may be a part): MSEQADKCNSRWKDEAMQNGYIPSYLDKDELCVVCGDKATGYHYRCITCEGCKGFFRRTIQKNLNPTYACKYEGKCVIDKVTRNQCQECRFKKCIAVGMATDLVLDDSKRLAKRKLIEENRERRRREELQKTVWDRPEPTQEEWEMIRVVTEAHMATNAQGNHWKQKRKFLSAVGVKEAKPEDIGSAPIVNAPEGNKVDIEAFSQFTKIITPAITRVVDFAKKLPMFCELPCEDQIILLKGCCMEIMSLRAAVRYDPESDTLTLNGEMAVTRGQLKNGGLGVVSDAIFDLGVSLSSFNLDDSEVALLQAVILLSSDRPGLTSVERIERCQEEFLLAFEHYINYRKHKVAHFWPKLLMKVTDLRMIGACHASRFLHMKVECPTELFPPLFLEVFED
Sequence of Nuclear receptor subfamily 1 group I member 2 (Mus musculus) (O54915 whole entry, looked up, the tested form may be a part): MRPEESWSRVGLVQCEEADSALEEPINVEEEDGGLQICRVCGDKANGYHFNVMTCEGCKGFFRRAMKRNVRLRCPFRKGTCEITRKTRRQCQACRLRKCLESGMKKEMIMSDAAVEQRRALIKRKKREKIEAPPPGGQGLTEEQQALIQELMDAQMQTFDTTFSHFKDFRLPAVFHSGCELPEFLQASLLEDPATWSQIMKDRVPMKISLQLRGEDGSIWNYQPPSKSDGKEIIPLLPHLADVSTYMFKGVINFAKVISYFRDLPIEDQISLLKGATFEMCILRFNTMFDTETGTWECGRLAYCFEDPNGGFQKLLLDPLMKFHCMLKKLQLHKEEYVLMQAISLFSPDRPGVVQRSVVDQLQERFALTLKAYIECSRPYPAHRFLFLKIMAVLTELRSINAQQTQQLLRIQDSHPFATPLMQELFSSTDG
Sequence of zebrafish Thyroid Hormone Receptor alpha (TRa), thraa (gene 30670) (Q98867 whole entry, looked up, the tested form may be a part): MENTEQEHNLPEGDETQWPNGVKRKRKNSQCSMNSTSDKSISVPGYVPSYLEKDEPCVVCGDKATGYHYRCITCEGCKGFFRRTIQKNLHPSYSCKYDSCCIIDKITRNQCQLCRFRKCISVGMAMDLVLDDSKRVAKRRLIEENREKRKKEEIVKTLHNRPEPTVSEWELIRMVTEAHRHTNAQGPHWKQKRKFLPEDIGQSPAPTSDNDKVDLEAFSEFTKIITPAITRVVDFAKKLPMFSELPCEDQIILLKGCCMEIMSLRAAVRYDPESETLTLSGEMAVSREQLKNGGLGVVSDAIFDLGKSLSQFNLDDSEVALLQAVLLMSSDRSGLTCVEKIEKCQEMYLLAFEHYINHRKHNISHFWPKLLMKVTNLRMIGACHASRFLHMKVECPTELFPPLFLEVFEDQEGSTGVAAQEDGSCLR
Sequence of human Thyroid hormone Receptor beta (TRb), THRB (gene 7068) (P10828 whole entry, looked up, the tested form may be a part): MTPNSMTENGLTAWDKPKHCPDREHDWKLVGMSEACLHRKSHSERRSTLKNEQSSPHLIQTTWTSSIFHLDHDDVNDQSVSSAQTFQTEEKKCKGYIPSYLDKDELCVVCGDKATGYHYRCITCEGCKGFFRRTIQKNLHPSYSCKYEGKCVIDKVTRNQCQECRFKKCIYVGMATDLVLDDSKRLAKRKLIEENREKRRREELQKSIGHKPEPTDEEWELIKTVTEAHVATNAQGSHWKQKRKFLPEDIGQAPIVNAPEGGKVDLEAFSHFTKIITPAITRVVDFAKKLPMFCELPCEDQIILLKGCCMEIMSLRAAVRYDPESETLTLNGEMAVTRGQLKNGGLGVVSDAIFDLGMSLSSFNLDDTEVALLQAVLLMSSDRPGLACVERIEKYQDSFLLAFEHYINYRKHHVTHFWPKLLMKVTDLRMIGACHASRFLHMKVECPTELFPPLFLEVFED
Sequence of frog Thyroid hormone Receptor alpha (TRa), thra-a (gene 397942) (P15204 whole entry, looked up, the tested form may be a part): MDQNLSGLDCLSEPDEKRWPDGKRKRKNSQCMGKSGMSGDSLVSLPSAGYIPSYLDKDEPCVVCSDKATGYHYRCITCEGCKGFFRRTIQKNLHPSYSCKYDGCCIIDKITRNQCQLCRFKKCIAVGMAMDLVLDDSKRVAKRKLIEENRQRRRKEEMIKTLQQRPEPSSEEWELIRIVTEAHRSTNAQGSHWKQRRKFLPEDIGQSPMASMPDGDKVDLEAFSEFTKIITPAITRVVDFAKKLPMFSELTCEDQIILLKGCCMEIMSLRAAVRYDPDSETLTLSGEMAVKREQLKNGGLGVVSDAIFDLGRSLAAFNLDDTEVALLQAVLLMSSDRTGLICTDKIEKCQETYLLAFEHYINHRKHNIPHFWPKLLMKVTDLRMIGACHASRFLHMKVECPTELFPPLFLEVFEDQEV
Sequence of human Thyroid hormone Receptor alpha (TRa), THRA (gene 7067) (P10827 whole entry, looked up, the tested form may be a part): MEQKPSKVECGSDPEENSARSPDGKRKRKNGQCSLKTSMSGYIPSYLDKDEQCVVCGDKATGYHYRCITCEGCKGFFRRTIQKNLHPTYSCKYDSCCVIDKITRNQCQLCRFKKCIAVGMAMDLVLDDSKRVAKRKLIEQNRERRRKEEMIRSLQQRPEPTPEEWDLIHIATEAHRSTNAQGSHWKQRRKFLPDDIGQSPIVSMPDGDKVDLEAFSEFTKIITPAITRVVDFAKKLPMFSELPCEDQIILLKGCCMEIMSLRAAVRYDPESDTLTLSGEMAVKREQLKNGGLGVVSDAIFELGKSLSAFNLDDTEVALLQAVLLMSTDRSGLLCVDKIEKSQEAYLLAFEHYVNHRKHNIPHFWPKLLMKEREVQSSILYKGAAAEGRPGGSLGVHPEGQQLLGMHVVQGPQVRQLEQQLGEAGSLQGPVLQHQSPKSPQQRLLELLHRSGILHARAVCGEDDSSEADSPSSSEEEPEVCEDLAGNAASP
Sequence of Estrogen receptor beta (Homo sapiens) (Q92731 whole entry, looked up, the tested form may be a part): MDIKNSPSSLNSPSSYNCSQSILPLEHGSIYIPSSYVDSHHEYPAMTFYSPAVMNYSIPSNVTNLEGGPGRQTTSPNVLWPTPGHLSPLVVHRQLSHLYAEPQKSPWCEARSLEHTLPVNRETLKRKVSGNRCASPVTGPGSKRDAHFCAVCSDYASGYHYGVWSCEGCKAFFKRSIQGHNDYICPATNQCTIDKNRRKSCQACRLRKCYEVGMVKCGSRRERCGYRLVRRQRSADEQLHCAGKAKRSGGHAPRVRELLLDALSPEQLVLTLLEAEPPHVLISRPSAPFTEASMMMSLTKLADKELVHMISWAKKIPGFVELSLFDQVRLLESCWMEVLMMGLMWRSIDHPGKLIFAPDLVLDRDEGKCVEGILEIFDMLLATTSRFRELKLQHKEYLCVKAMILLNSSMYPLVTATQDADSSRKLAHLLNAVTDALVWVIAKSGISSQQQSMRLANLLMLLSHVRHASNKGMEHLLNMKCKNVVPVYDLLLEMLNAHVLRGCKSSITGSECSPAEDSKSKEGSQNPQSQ
Sequence of AR (gene 367) (P10275 whole entry, looked up): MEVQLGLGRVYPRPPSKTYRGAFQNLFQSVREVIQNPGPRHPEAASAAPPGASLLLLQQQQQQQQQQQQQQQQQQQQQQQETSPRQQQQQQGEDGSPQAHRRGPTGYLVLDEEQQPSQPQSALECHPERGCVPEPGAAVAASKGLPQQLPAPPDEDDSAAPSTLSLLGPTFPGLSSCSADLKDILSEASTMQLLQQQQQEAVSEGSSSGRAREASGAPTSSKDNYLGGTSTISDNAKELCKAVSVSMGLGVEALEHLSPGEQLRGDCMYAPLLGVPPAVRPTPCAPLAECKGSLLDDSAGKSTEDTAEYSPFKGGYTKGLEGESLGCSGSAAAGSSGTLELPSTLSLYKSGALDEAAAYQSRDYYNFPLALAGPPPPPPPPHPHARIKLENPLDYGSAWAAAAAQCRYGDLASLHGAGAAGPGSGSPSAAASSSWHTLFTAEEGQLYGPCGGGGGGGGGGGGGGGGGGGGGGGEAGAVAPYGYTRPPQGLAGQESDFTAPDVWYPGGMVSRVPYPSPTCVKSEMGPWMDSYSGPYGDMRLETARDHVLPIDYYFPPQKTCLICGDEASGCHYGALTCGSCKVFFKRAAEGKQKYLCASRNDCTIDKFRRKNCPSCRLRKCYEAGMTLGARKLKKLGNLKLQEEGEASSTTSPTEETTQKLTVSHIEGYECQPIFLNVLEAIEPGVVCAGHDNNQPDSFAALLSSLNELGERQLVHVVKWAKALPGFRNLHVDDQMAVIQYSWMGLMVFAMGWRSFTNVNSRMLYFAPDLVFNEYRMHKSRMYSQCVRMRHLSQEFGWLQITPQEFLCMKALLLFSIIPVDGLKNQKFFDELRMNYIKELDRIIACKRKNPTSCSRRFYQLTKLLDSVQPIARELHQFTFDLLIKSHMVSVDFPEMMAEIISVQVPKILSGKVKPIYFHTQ

For `Cc1ccccc1CO[C@@H]1C[C@@]2(C(C)C)CC[C@]1(C)O2`, the AC50 with AR (gene 367) was 76.6 µM (active).
Take `CC(C)(O)C(=O)Nc1ccc([N+](=O)[O-])c(C(F)(F)F)c1`: the call in experiment [1], in [2], in experiment [3], in experiment [4], in experiment [5] and in experiment [8] was inactive. For the same molecule, the molecule was called inactive in [11]. Moreover, the AC50 in experiment [6] was 50 µM (active); in experiment [7] it was 30.6 µM (active); in experiment [9] it was 18.2 µM (active); in experiment [10] it was 50 µM (active).
In the case of `C[C@]12CCC(=O)C=C1CC[C@@H]1[C@@H]2CC[C@]2(C)C(=O)CC[C@@H]12`, the AC50 is 0.658 µM (active) in experiment [12]; 16.4 nM (active) and 8 nM (active) in [13]; 2.3 µM (active) in experiment [4]. The result in [14], in experiment [1], in experiment [2], in experiment [15], in experiment [16] and in experiment [3] was inactive. Further, the result in experiment [5], in experiment [6], in [7], in [8], in experiment [9] and in [10] was inactive. Moreover, the molecule was classed as inactive in [11].
Take `ClC(Cl)=C(c1ccc(Cl)cc1)c1ccc(Cl)cc1`: the outcome in experiment [17], in [15], in [3], in experiment [18], in experiment [4] and in experiment [7] was inactive. Moreover, the call in experiment [8], in experiment [9], in experiment [10] and in experiment [11] was inactive.
